Among the data in ChEMBL document CHEMBL4513216, “Probing the Open Global Health Chemical Diversity Library for Multistage-Active Starting Points for Next-Generation Antimalarials” (ACS Infect Dis, 2020) are INHIBITION values, retold here.

About 8,600 (12%) of roughly 69,000 compounds showed an effect of 50% or more. Many of the other results were omitted from the sample, so strong results are more common in it than they were.

The assay relates to Plasmodium berghei. The assay is described as follows: Screen against P. berghei liver stage (PbLuc), transformed with Luciferase, at 10uM. To be noted: tested at 10 uM. It is filed as functional, HepG2.
In the case of `Cn1cc(CN2CCCC3(COCCN(Cc4c[nH]nn4)C3)C2)cn1` (stereo unspecified), the INHIBITION is listed as -6.23%.

As to `COc1cccc(C(=O)NS(=O)(=O)c2cncc(Br)c2)c1OC`, the INHIBITION is recorded as 15.1%.

Turning to `O=C(C1CC(F)(F)C1)N1C[C@@H]2CN(CC3CCCC3)CCO[C@@H]2C1`, the INHIBITION was 20.6%. The same measure for `O[C@@]1(CNCC2(Cn3ccnc3)CC2)CCCN2CCCC[C@@H]21`: -6.39%; for `Cc1ccc(CNc2n[nH]c(C)n2)cc1`: 46.6%. Take `Cn1c(CN2CCCCC2)nnc1C1CCCN(c2ccncc2F)C1` (stereo unspecified): the INHIBITION was -2.43%. Consider `N#Cc1ccc(CNc2cnn(CCN3CCOCC3)c2)cc1`, for which the INHIBITION is on record as 24%. In the case of `Cc1ccc(N2CCCC(NCC(=O)NC(C3CC3)C3CC3)C2)nn1` (stereo unspecified) it was -6.44%; in that of `CCOc1ccc(NC(=O)N2CCOC(C(N)=O)C2)cc1C` (stereo unspecified), -5.08%; in that of `Cn1ccc(C(=O)NCCOc2ccc3c(c2)CCC3)cc1=O`, -15.5%. With `Fc1ccccc1Cn1c(C2CCNCC2)cc2cccnc21`, the INHIBITION was found to be 52.55%. As to `O=C(NCc1cccnc1)c1cn(CCc2ccccc2)nn1`, the INHIBITION was 12.9%. `Cc1nc(CN2CCCC(N(C)CC3(O)CCCCC3)C2)no1` (stereo unspecified): the INHIBITION is -3.2%. For `c1cncc(OCC2CC3(CCN(CC4CC4)CC3)CO2)c1` (stereo unspecified), the INHIBITION is recorded as 13.7%. The same measure for `COc1ccc(Oc2ccc(C(F)(F)F)cn2)cc1CN1CCCC1`: 63.7%; for `CCCc1nc(N2CCCN(c3ccncc3)CC2)c2cnn(C)c2n1`: 39.1%. Take `COCCN1C(=O)[C@@H]2CC[C@H]1CN(C(=O)Cc1ccc(O)c(Cl)c1)C2`: the INHIBITION is -82.7%.

Take `Cn1cc(CCNC(=O)CCc2ccc3c(c2)OCO3)cn1`: the INHIBITION is recorded as 31.3%. In the case of `COCCN1CCC(Nc2ccc(C#N)cc2F)CC1` it was 21.7%; in that of `Cn1cc(CN(C/C=C/c2ccccc2)C2CC2)cn1`, -59.5%; in that of `CCCOCCNc1nc2c(s1)c(C)nn2C`, -18.6%. On to `CN1CCCC1c1cccc(Cc2ccccc2F)n1` (stereo unspecified), for which the INHIBITION turned out to be 76.2%. Turning to `O=C(O)c1cccnc1CN1CCCCC1CCc1cccc(O)c1` (stereo unspecified), the INHIBITION is 41.2%. In the case of `CCn1nnnc1-c1cccc(NC(=O)CCOC(C)C)c1` it was 4.01%. For `COCCC(=O)N1C[C@H]2CN(Cc3cccc(C)n3)C(=O)[C@H]2C1`, the INHIBITION is recorded as 26.6%. The same measure for `CN(C)CCOCC1CN(Cc2ccncc2)Cc2nnn(C)c21` (stereo unspecified): 3.58%; for `CN(C)CCN(C)C(=O)c1ccccc1-n1cc(CN(C)C)cn1`: 1.5%. The same measure for `Nc1c(Cl)cnn1C1CCN(Cc2ccccc2)C1` (stereo unspecified): 37.7%; for `COCCN1CCCC(CN(C)c2nc3c(s2)c(C)nn3C)C1` (stereo unspecified): 3.96%. Take `Cc1nc[nH]c1CN1C[C@H]2CC[C@@H](C1)N(C(=O)CCNS(C)(=O)=O)C2`: the INHIBITION was determined as 26.8%. Consider `Cc1cc2ccccc2n1CCC(=O)N1CCCC2(CC1)CNC(=O)O2` (stereo unspecified), for which the INHIBITION was determined as 65.7%. The same measure for `CCN(CCn1cccn1)C(=O)CN1C(=O)OC[C@@H]1C(C)C`: 64.5%; for `Cc1nn(C)cc1Cn1c(=O)cnc2ccccc21`: 43.4%. In the case of `Cn1nnc2c1CCN(Cc1ccncc1)C2COCc1ccccc1` (stereo unspecified), the INHIBITION stood at 17.2%. As to `NCC(=O)N1CCCCC1c1ccc(F)cc1` (stereo unspecified), the INHIBITION was determined as 74%. The same measure for `COc1ccc(CN(C)[C@@H]2COC[C@H]2c2ccc(F)cc2)cc1`: 34.3%; for `COc1ccccc1CNC(C)c1ccc2[nH]c(=O)[nH]c2c1` (stereo unspecified): 7.12%; for `COc1ccccc1OCCCN1CC=C(c2cnn(C)c2)CC1`: 30.1%. The same measure for `CCOC(=O)CN(CC(F)(F)F)C(=O)c1nc(C)n2ccccc12`: 22.3%. The same measure for `Cc1cc(S(=O)(=O)Nc2onc(C)c2C)sc1C`: 87.5%; for `CCC(CC)NC(=O)c1ccc2nnc(C3CCN(S(C)(=O)=O)C3)n2c1` (stereo unspecified): -1.26%; for `O=S(=O)(Nc1cnc(N2CCCC2)nc1)c1ccc(C(F)(F)F)cc1`: 37.3%.

`Cc1c(C(=O)NCC(C)C)nnn1-c1cccc2c1CCN(CCO)C2`: the INHIBITION turned out to be 45.7%. Turning to `O=S(=O)(c1ccc(F)cc1)N1CCCC1c1cc[nH]n1` (stereo unspecified), the INHIBITION is on record as 33.7%.

Regarding `O=c1ccc(S(=O)(=O)N2CCCC2)cn1CC1CCCCO1` (stereo unspecified), the INHIBITION is listed as -15%. In the case of `Cc1cc(CC(C)Nc2nc(C3CCCC3)nc3c2cnn3C)[nH]n1` (stereo unspecified) it was 45.1%; in that of `Cc1ccc(-c2noc(C3CCN3C(=O)c3ccn(C)n3)n2)s1` (stereo unspecified), 23.95%; in that of `c1ccc(OC2COC3(CCN(CC4CC4)CC3)C2)nc1` (stereo unspecified), 53.2%. Regarding `Cc1cnccc1-c1cc(NCCO)nc2[nH]ccc12`, the INHIBITION came out at 58%. For the compound `CS(=O)(=O)c1cccc(C(N)c2ccc(F)cc2)c1` (stereo unspecified), the INHIBITION was -9.76%.

For `Clc1ccc(OCCc2cc(C3CCN(c4ncccn4)C3)n[nH]2)cc1` (stereo unspecified), the INHIBITION was 36.22%. The same measure for `COc1cc(F)ccc1NC(=O)NCCNC(=O)OC(C)(C)C`: 19.1%. The same measure for `Cc1ccc(CN2CCc3ncnc(C4CCOC4)c3CC2)s1` (stereo unspecified): -31.6%; for `CN(CCc1ccccn1)C(=O)C(O)c1cc(Cl)cc(Cl)c1` (stereo unspecified): 10.1%; for `O=C(CNc1cc(-n2cnnn2)ccc1F)NCc1ccccc1`: 53.4%. Turning to `CCc1cnc(N)nc1NCCn1cc(Cl)cn1`, the INHIBITION is recorded as 30.4%. The same measure for `Cc1cn2c(=O)c(-c3ccnc(NC4CCOCC4)n3)cnc2s1`: -9.27%. In the case of `CCn1cc(C(=O)NCCN2CCCc3ccccc32)c(C)n1`, the INHIBITION was 12.9%. In the case of `O=C(N1CCOCC1)N1CCc2ncnc(NC3CC3)c2CC1`, the INHIBITION is on record as 26.8%. In the case of `CCc1noc(C(C)N(C)CC(=O)Nc2c(C)cccc2C)n1` (stereo unspecified) it was -8.69%. Regarding `Cc1nccc(N[C@H]2CN(CCC(=O)NC3CCCC3)C[C@@H]2C2CC2)n1`, the INHIBITION is recorded as 26.5%. As to `Cc1cc(CN2CCC(CNS(=O)(=O)c3ccccc3Cl)CC2)c(C)o1`, the INHIBITION stood at 30.7%.

For `CS(=O)(=O)N1CCC(NC(=O)COc2cccc(Cl)c2)CC1`, the INHIBITION is reported as -35.7%. In the case of `Cc1ccc(OCC(O)CNC(=O)C2(c3ccc(F)cc3)CC2)cc1` (stereo unspecified) it was -26.1%; in that of `O=C(NCCc1coc(-c2ccc(F)cc2)n1)NC1CCC(O)CC1` (stereo unspecified), 54.6%.

`CCn1cnnc1C1CCN(C(=O)c2c(C)oc(C)c2C)CC1`: the INHIBITION is listed as 46.7%.

For `Cc1cc(C(=O)N2CCCC(c3cc(C(F)(F)F)[nH]n3)C2)on1` (stereo unspecified), the INHIBITION worked out at 33.8%. As for `COCc1cc(N2CCN(C3CCCCC3)CC2)n2nccc2n1`, the INHIBITION was -9.29%. Regarding `O=C(C1CC1)N1CCc2c(ncnc2NCCc2nc3c(s2)CCC3)C1`, the INHIBITION is reported as 52.2%. In the case of `CCc1cc(-c2ccnc3c2ccn3C)nc(N2CCOCC2)n1` it was 51.5%; in that of `CC(C)N(C)S(=O)(=O)c1ccc2c(c1)CCN(C(=O)c1cscn1)C2`, 65.2%.

As for `O=c1[nH]nc2c(N3CCOCC3)nccn12`, the INHIBITION is given as 56.5%. In the case of `CCCNC(=O)C(C)n1nc(-c2ccc(C)o2)cc(N)c1=O` (stereo unspecified), the INHIBITION was found to be 31.6%. Take `CC(C)c1ocnc1C(=O)Nc1cccc(Cn2ccccc2=O)c1`: the INHIBITION is 26.5%. On to `CCN1C(=O)C(c2ccccc2)CC12CCN(Cc1cccnc1)CC2` (stereo unspecified), for which the INHIBITION is on record as -4.82%. In the case of `CC(C)Cc1cc(C(=O)O)nc2[nH]c(=O)[nH]c(=O)c12` it was 41.2%. In the case of `CS(=O)(=O)Nc1ccc2c(c1)NC(=O)CC2c1cnn2cccnc12` (stereo unspecified) it was -27.5%. In the case of `COc1cccc(CN(C)C(=O)c2ccc(NC(C)=O)s2)c1OC` it was 61.1%; in that of `O=C(NCCCO)C1(CC2CC(c3ccc(F)cc3)=NO2)CCOCC1` (stereo unspecified), 36%. As to `COCc1ccccc1CNc1nnc(C)c(C)c1C#N`, the INHIBITION is reported as 22.9%. The same measure for `COc1cc(NC(=O)C2CC(=O)N(c3cccc(F)c3)C2)ncn1` (stereo unspecified): 6.34%; for `Cc1ccc(S(=O)(=O)NCCOc2ccc3nnc(C)n3n2)s1`: 57.4%; for `CCc1ncncc1C(=O)N1CCN(Cc2ccco2)CC1`: 50.4%.

In the case of `CC(C)NC(=O)N1CCC2(COCc3cnc(N4CCOCC4)nc32)C1` (stereo unspecified), the INHIBITION came to -18.4%. In the case of `O=C(NCc1nc(C2CC2)no1)N1CCOC(c2cccc(F)c2)C1` (stereo unspecified), the INHIBITION is on record as 53.6%. The same measure for `CCc1ccc2nc(-c3cnn(C)c3)cc(C(=O)N3CCCC3)c2c1`: 7.3%. As to `O=C(C1=CCCC1)N1C[C@@H]2COC[C@]2(COc2ncccc2F)C1`, the INHIBITION was found to be 16.8%.

`O=C(NC1CCCOc2cc(Cl)ccc21)c1ccc(=O)[nH]n1` (stereo unspecified): the INHIBITION is listed as -10.9%.

Regarding `CCc1nnc(C(C)N2CCc3cncnc3C2)o1` (stereo unspecified), the INHIBITION came to 2.43%. The same measure for `Cn1nc(Cn2ccnc2)c2c1CN(Cc1ccoc1)C2`: -9.42%. In the case of `Cc1cc(N)nc(SC2CCCN(Cc3ccccc3)C2=O)n1` (stereo unspecified) it was 26.8%; in that of `CC(C)CS(=O)(=O)N1CCC2(CC1)CCn1c(-c3cnn(C)c3)cnc12`, 5.41%; in that of `CC(C)Cc1cn(C2CCN(C(C)CC3CC3)CC2)nn1` (stereo unspecified), -129%.

For `Cn1c(Cn2cccn2)nnc1C1CCN(Cc2ccccc2Cl)CC1`, the INHIBITION was determined as -10.9%. With `COc1c(C(=O)NCC(C)Sc2ccccc2)c(C)nn1C` (stereo unspecified), the INHIBITION turned out to be 29.1%.

For the compound `N#Cc1ccc(N2CCC3(CCCN(c4ccccn4)C3)C2)nc1` (stereo unspecified), the INHIBITION is listed as 12.1%.

Regarding `CN(C)c1cc(C(=O)N2CCCCC2)ccn1`, the INHIBITION came to 2.7%. `O=C(NCc1ccco1)[C@H]1C[C@@H]2CCN(c3cccc(F)c3)C[C@H]2O1`: the INHIBITION worked out at 44.1%. In the case of `CCc1nc2n(n1)CC(NCc1cnn(Cc3ccccc3)c1)CC2` (stereo unspecified) it was -2.19%; in that of `CCC1CCCCN1CCNC(=O)N1CCN(Cc2ccon2)CC1` (stereo unspecified), 50.8%; in that of `COc1cccc(CCC(=O)N2CCCC(c3nncn3C)C2)c1` (stereo unspecified), 4.71%.

Consider `CCOc1ccc(S(=O)(=O)Nc2cnc(OC)nc2OC)cc1`, for which the INHIBITION is listed as 81.1%. In the case of `CCc1nc(C2CCCN2Cc2ccno2)no1` (stereo unspecified) it was 19.6%; in that of `CCCC(C)CS(=O)(=O)NCc1cccnc1N(C)C` (stereo unspecified), -33.9%; in that of `Cn1ccc(NC(=O)CN2C[C@@H]3CC[C@H]2CN(Cc2ccccn2)C3)n1`, 45.8%. For `Cc1ccccc1OCCN1CCn2c(C)nnc2C1`, the INHIBITION is reported as 27.6%.
